Assay results: publication PMC7862700, “An all-to-all approach to the identification of sequence-specific readers for epigenetic DNA modifications on cytosine”

Columns and labels:
Assay in all cases: DAPPL (digital affinity profiling via proximity ligation, sequencing); 10 mM Tris-HCl pH 7.5, 50 mM NaCl, 1 mM DTT, 4% glycerol, room temperature, 30 min; GST-TFs on glutathione beads, 16-mer random dsDNA library, 0.1% formaldehyde crosslink after washing; high values mean tight binding
FEV = biological target: T1, FEV (Homo sapiens, UniProt Q99581 1-238); conditions: protein: recombinant; tags: N-terminal GST; dsDNA, one strand shown
T1 sequence: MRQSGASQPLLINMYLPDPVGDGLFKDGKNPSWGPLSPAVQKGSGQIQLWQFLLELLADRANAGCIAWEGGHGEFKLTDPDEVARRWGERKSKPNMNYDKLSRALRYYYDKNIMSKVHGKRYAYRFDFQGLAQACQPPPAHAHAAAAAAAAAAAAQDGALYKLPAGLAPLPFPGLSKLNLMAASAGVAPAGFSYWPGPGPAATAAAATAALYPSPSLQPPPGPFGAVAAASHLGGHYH
Procedure, shortened: (§1)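 Human transcription factors were made in yeast as GST fusions, captured on glutathione beads and barcoded with DNA. With a tag-only sample included, the pool was incubated with 200 nmole of a random double-stranded 16-mer DNA library in Tris/NaCl/DTT/glycerol buffer at room temperature for 30 min, then crosslinked with 0.1% formaldehyde after washing, ligated by proximity, amplified and sequenced. For binding signal, each hexamer's read frequency for a factor is divided by its frequency for the tag-only sample.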

ETV5 = ETV5 (Homo sapiens, UniProt P41161 1-510); conditions: protein: recombinant; tags: N-terminal GST; dsDNA, one strand shown
Procedure, shortened: as §1

HSF1 = HSF1 (Homo sapiens, UniProt Q00613 1-529); conditions: protein: recombinant; tags: N-terminal GST; chain copies: 3; dsDNA, one strand shown
Procedure, shortened: as §1

SPIC = biological target: T2, SPIC (Homo sapiens, UniProt Q8N5J4 1-248); conditions: protein: recombinant; tags: N-terminal GST; dsDNA, one strand shown
T2 sequence: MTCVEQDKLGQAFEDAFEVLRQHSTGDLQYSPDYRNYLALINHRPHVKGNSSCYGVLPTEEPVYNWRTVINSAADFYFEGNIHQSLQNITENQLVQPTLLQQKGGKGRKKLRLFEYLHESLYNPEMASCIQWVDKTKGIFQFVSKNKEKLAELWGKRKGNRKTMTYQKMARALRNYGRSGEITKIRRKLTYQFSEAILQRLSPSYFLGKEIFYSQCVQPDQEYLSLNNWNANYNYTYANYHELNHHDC
Procedure, shortened: as §1

ELF4 = ELF4 (Homo sapiens, UniProt Q99607 1-663); conditions: protein: recombinant; tags: N-terminal GST; dsDNA, one strand shown
Procedure, shortened: as §1

ELK4 = biological target: T3, ELK4 (Homo sapiens, UniProt P28324-2 1-405); conditions: protein: recombinant; tags: N-terminal GST; dsDNA, one strand shown
T3 sequence: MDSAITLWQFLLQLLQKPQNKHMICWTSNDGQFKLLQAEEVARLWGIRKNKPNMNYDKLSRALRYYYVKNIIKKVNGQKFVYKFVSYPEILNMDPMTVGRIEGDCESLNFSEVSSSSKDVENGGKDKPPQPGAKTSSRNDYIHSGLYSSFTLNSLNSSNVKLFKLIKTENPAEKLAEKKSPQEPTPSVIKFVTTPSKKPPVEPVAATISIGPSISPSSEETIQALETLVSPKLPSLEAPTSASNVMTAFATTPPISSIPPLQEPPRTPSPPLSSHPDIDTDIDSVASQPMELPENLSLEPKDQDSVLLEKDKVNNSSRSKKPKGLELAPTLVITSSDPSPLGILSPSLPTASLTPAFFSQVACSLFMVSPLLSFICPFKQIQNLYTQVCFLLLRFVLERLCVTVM
Procedure, shortened: as §1

ETV2 = biological target: T4, ETV2 (Homo sapiens, UniProt O00321 1-342); conditions: protein: recombinant; tags: N-terminal GST; dsDNA, one strand shown
T4 sequence: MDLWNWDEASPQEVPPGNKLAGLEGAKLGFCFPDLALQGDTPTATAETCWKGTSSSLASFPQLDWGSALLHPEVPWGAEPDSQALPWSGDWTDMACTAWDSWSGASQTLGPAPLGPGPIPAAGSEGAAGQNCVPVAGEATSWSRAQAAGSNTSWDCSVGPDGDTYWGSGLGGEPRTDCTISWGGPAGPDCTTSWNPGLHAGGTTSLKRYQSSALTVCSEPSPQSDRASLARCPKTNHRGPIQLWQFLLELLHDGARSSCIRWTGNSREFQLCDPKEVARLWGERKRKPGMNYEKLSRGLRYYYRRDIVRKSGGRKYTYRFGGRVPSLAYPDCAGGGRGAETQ
Procedure, shortened: as §1

ELF3 = biological target: T5, ELF3 (Homo sapiens, UniProt P78545 1-371); conditions: protein: recombinant; tags: N-terminal GST; dsDNA, one strand shown
T5 sequence: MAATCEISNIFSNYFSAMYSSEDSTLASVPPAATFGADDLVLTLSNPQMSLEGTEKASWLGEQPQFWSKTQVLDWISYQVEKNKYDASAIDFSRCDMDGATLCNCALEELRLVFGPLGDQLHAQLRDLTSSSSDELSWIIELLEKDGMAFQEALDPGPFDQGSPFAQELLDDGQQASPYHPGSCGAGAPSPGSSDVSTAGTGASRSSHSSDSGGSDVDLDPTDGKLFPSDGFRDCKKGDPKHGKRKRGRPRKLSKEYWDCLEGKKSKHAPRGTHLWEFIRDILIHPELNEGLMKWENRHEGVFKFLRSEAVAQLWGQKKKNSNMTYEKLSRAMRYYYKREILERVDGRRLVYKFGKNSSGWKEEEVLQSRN
Procedure, shortened: as §1

CRX = CRX (Homo sapiens, UniProt O43186 1-299); conditions: protein: recombinant; tags: N-terminal GST; dsDNA, one strand shown
Procedure, shortened: as §1

ETV1 = ETV1 (Homo sapiens, UniProt P50549 1-477); conditions: protein: recombinant; tags: N-terminal GST; dsDNA, one strand shown
Procedure, shortened: as §1

ERF = biological target: T6, ERF (Homo sapiens, UniProt P50548 1-548); conditions: protein: recombinant; tags: N-terminal GST; dsDNA, one strand shown
T6 sequence: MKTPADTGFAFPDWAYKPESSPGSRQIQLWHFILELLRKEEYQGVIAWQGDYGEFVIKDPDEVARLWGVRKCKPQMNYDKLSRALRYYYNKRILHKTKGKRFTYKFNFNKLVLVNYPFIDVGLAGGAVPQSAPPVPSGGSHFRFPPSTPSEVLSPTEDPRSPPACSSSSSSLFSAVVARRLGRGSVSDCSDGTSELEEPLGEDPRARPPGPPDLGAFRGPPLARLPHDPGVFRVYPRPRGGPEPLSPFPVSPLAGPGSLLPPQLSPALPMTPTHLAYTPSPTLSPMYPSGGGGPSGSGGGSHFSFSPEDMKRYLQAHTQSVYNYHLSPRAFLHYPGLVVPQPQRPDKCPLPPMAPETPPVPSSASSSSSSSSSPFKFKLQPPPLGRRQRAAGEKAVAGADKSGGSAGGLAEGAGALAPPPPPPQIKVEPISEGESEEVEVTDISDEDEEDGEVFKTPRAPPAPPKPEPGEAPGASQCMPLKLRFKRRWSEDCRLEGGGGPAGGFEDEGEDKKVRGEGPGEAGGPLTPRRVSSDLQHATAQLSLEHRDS
Procedure, shortened: as §1

ETV3L = biological target: T7, ETV3L (Homo sapiens, UniProt Q6ZN32 1-361); conditions: protein: recombinant; tags: N-terminal GST; dsDNA, one strand shown
T7 sequence: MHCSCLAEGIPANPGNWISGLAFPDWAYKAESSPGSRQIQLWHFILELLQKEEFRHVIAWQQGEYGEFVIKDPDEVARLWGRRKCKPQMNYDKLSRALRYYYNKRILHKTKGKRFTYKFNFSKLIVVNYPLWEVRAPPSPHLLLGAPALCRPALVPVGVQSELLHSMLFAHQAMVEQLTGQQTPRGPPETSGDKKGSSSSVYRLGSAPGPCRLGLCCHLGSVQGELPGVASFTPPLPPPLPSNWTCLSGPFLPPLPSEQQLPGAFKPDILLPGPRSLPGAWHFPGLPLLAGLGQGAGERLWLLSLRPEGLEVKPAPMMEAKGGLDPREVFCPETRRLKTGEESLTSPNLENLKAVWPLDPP
Procedure, shortened: as §1

ETS2 = biological target: T8, ETS2 (Homo sapiens, UniProt P15036 1-469); conditions: protein: recombinant; tags: N-terminal GST; dsDNA, one strand shown
T8 sequence: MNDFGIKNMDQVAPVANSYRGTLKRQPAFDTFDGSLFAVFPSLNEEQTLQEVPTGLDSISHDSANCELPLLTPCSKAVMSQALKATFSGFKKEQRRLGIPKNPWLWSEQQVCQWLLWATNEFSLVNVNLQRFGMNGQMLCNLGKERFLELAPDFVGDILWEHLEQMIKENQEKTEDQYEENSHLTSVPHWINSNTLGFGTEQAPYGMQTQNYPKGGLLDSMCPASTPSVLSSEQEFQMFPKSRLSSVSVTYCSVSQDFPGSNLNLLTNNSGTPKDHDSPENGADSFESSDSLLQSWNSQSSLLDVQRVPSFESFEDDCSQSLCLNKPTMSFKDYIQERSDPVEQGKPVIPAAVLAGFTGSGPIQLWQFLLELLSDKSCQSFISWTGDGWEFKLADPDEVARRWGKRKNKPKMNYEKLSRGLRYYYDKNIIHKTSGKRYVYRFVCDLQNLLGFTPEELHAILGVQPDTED
Procedure, shortened: as §1

SPDEF = biological target: T9, SPDEF (Homo sapiens, UniProt O95238 1-335); conditions: protein: recombinant; tags: N-terminal GST; dsDNA, one strand shown
T9 sequence: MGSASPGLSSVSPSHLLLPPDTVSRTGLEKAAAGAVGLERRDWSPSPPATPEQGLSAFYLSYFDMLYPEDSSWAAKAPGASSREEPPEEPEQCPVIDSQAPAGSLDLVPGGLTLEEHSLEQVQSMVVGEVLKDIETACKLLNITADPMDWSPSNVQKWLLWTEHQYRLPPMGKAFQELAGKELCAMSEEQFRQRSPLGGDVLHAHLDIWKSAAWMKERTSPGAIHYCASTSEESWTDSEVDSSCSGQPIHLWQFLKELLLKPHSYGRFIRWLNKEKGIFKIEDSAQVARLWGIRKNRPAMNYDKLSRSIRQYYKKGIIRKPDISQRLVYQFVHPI
Procedure, shortened: as §1

ETV7 = biological target: T10, ETV7 (Homo sapiens, UniProt Q9Y603 1-341); conditions: protein: recombinant; tags: N-terminal GST; dsDNA, one strand shown
T10 sequence: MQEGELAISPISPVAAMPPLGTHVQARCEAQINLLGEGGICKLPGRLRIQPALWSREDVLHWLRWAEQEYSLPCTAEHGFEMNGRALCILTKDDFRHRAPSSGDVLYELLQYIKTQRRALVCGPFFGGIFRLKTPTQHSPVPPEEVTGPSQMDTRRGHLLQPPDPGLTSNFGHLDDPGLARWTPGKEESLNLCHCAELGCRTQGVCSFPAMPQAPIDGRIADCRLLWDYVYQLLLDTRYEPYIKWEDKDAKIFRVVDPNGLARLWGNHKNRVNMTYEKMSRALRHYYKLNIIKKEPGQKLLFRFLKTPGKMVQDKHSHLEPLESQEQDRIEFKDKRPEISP
Procedure, shortened: as §1

ELF5 = biological target: T11, ELF5 (Homo sapiens, UniProt Q9UKW6-2 1-255); conditions: protein: recombinant; tags: N-terminal GST; dsDNA, one strand shown
T11 sequence: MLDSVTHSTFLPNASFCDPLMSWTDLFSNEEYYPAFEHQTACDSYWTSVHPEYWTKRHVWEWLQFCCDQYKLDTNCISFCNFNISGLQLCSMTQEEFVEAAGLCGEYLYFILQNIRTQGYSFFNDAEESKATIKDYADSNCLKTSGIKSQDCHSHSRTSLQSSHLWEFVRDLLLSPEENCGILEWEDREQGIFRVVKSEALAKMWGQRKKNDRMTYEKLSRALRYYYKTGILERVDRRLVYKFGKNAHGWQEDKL
Procedure, shortened: as §1

ETV3 = biological target: T12, ETV3 (Homo sapiens, UniProt P41162-2 1-143); conditions: protein: recombinant; tags: N-terminal GST; dsDNA, one strand shown
T12 sequence: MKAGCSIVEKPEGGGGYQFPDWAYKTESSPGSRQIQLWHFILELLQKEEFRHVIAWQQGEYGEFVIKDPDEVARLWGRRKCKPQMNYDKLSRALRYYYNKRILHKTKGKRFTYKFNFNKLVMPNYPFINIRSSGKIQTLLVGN
Procedure, shortened: as §1

ETV6 = ETV6 (Homo sapiens, UniProt P41212 1-452); conditions: protein: recombinant; tags: N-terminal GST; dsDNA, one strand shown
Procedure, shortened: as §1

ETV5, sequence (P41161 whole entry): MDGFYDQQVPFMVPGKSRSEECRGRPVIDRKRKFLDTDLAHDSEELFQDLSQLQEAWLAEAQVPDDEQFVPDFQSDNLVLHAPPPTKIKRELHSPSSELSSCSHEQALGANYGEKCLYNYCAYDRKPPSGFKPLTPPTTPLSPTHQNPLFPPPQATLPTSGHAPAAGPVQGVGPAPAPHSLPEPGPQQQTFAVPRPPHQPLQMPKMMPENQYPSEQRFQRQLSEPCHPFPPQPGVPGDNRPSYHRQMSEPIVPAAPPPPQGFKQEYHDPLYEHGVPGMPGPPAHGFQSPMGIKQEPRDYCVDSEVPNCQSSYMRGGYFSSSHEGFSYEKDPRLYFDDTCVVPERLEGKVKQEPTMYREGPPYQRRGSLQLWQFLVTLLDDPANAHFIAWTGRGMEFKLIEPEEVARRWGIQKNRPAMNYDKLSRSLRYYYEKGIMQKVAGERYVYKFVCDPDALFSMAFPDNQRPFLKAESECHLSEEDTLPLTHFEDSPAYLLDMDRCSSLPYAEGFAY
ELF4, sequence (Q99607 whole entry): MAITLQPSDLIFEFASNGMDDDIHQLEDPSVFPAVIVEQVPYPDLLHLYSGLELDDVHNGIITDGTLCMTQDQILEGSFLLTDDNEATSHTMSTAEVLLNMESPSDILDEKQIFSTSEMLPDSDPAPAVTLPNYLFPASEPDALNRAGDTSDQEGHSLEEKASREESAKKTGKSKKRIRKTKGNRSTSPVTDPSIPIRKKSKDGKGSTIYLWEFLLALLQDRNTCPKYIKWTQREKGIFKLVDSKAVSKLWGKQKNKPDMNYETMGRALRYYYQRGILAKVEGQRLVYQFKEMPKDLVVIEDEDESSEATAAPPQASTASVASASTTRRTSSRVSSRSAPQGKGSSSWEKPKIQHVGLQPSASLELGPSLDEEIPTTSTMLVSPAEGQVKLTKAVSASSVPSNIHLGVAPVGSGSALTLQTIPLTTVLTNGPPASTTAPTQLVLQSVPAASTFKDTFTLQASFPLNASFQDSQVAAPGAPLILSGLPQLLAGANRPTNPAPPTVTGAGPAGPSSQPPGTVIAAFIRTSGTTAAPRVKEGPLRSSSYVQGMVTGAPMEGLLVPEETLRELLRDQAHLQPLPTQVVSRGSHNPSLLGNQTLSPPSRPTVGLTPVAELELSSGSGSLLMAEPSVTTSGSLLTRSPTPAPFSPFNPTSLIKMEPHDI
ETV1, sequence (P50549 whole entry): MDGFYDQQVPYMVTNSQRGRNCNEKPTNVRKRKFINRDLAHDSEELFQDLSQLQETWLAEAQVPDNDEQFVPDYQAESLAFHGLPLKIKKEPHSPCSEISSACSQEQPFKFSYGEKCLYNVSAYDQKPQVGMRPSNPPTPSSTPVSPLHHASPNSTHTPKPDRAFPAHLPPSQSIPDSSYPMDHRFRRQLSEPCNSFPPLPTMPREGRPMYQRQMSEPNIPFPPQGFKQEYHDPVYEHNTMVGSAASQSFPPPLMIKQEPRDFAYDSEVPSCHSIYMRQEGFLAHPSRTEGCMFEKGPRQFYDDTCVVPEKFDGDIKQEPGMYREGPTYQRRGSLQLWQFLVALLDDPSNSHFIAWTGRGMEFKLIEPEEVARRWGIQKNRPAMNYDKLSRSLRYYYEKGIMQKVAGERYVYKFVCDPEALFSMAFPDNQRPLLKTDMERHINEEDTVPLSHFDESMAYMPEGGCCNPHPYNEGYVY
ETV6, sequence (P41212 whole entry): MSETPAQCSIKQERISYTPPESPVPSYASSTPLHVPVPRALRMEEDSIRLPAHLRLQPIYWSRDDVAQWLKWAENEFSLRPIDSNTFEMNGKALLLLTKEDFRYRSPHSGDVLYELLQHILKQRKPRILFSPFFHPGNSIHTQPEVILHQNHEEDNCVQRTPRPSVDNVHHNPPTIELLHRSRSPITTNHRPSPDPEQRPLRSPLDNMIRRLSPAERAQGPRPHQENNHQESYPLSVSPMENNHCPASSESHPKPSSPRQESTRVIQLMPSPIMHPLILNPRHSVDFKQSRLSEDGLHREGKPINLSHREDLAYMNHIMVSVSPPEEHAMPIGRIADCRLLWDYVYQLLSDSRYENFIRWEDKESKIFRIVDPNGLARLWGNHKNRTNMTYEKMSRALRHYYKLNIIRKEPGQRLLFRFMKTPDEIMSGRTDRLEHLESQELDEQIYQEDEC
CRX, sequence (O43186 whole entry): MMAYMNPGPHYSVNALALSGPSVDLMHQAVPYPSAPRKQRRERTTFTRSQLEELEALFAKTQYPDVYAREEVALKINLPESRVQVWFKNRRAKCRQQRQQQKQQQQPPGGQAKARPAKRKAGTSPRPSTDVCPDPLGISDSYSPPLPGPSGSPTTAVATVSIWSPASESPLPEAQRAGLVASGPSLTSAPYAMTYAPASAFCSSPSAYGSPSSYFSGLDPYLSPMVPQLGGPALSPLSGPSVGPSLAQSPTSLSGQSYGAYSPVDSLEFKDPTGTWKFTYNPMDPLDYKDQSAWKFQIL
HSF1, sequence (Q00613 whole entry): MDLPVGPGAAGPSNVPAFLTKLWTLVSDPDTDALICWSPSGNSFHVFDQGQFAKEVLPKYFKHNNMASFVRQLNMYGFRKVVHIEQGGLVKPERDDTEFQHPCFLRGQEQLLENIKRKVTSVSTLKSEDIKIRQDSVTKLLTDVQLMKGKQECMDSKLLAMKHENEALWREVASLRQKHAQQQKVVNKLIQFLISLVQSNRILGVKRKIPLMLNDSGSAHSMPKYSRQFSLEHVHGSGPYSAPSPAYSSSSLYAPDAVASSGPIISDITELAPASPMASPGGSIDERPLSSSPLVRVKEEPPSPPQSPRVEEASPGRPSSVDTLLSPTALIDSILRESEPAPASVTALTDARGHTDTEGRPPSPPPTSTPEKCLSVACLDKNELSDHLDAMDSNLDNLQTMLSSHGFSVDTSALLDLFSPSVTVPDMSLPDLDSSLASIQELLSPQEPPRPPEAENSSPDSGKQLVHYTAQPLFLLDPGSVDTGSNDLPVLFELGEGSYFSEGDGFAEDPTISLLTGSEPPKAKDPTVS

In the case of TACTCA, the binding signal (FEV) is reported as 1.24 fold enrichment (6-mer frequency, TF over GST control), the binding signal (ETV5) is reported as 1.17 fold enrichment (6-mer frequency, TF over GST control) and the binding signal (HSF1) is reported as 1.12 fold enrichment (6-mer frequency, TF over GST control). The binding signal (SPIC) was 1.19 fold enrichment (6-mer frequency, TF over GST control), the binding signal (ELF4) was 1.23 fold enrichment (6-mer frequency, TF over GST control) and the binding signal (ELK4) was 1.13 fold enrichment (6-mer frequency, TF over GST control). For the same sequence, the binding signal (ETV2) was 1.17 fold enrichment (6-mer frequency, TF over GST control), the binding signal (ELF3) was 1.22 fold enrichment (6-mer frequency, TF over GST control) and the binding signal (CRX) was 1.26 fold enrichment (6-mer frequency, TF over GST control). The binding signal (ETV1) was 1.19 fold enrichment (6-mer frequency, TF over GST control), the binding signal (ERF) was 1.14 fold enrichment (6-mer frequency, TF over GST control) and the binding signal (ETV3L) was 1.23 fold enrichment (6-mer frequency, TF over GST control). For the same sequence, the binding signal (ETS2) was 1.19 fold enrichment (6-mer frequency, TF over GST control), the binding signal (SPDEF) was 1.18 fold enrichment (6-mer frequency, TF over GST control) and the binding signal (ETV7) was 1.06 fold enrichment (6-mer frequency, TF over GST control). The binding signal (ELF5) was 1.18 fold enrichment (6-mer frequency, TF over GST control), the binding signal (ETV3) was 1.14 fold enrichment (6-mer frequency, TF over GST control) and the binding signal (ETV6) was 1.22 fold enrichment (6-mer frequency, TF over GST control).
